Measured values as given in PubChem BioAssay (NCI).
The panel holds about 83,000 compounds, 20% with a hit somewhere; the sample as a whole holds those more often.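 Activity criterion: percent growth below 10, measured after cells in 96-well plates were exposed to a single compound concentration for 48 hours.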 Active and inactive are the calls of the source.

How the values were obtained:
Assay in all cases: NCI-60 one-dose screen, 48 h (100 = growth as untreated, 0 = no growth, -100 = all killed)
NCI-H23 lung = details: 10 µM unless noted
NCI-H226 lung = details: 10 µM unless noted
NCI-H322M lung = details: 10 µM unless noted
HOP-62 NSCLC = details: 10 µM unless noted
NCI-H460 lung = details: 10 µM unless noted
HOP-92 NSCLC = details: 10 µM unless noted
NCI-H522 lung = details: 10 µM
786-0 renal = details: 10 µM unless noted
COLO 205 colon = details: 10 µM unless noted
A549/ATCC NSCLC = details: 10 µM unless noted

Measured: growth

CCSc1nc(-c2cccs2)n2nc(-c3ccco3)cc2n1
inactive: NCI-H23 lung 95% | NCI-H226 lung 94.9% | NCI-H322M lung 116% | HOP-62 NSCLC 101% | NCI-H460 lung 104% | HOP-92 NSCLC 71.3% | NCI-H522 lung 91.8% | 786-0 renal 113% | COLO 205 colon 123%

CC12CCC3C(=CCc4cc(O)ccc43)C1CCC2=O (configuration not stated)
inactive: NCI-H23 lung 103% | NCI-H226 lung 102% | NCI-H322M lung 94.9% | HOP-62 NSCLC 99.2% | NCI-H460 lung 108% | HOP-92 NSCLC 99.4% | NCI-H522 lung 97% | 786-0 renal 105% | COLO 205 colon 111%

O=C(/C=C(\Nc1ccccc1)c1ccccc1)c1cn(-c2ccc([N+](=O)[O-])cc2)nn1
inactive: NCI-H23 lung 91.4% | NCI-H226 lung 95.3% | NCI-H322M lung 82.8% | HOP-62 NSCLC 101% | NCI-H460 lung 91% | HOP-92 NSCLC 95% | NCI-H522 lung 86.1% | 786-0 renal 92.1% | COLO 205 colon 97.2%

CN[C@@H]1C(OC2[C@H](O[C@H]3[C@H](O)[C@@H](O)[C@H](N=C(N)N)[C@@H](O)[C@@H]3N=C(N)N)OC(C)[C@]2(O)CO)OC(CO)C(O)C1O (some centres not stated)
inactive: NCI-H23 lung 103% | NCI-H226 lung 108% | NCI-H322M lung 111% | HOP-62 NSCLC 107% | NCI-H460 lung 113% | HOP-92 NSCLC 118% | NCI-H522 lung 112% | 786-0 renal 106% | COLO 205 colon 109%

CCc1ccc(-c2nc(SCC(=O)NC3CCCCC3)n[nH]2)cc1
inactive: NCI-H23 lung 55% | NCI-H226 lung 67.8% | NCI-H322M lung 78.4% | HOP-62 NSCLC 94.6% | NCI-H460 lung 90.8% | HOP-92 NSCLC 67.6% | NCI-H522 lung 73.6% | 786-0 renal 73.4% | COLO 205 colon 122%

NS(=O)(=O)N(c1cc(C(F)(F)F)cc(C(F)(F)F)c1)C1CCN(Cc2ccc(C(F)(F)F)cc2)CC1
inactive: NCI-H226 lung 78.1% | NCI-H322M lung 45.1% | HOP-62 NSCLC 30.2% | 786-0 renal 42.3%
active: NCI-H23 lung 9.79% | NCI-H460 lung 5.71% | HOP-92 NSCLC 7.48% | NCI-H522 lung -23.3% | COLO 205 colon -59.8%

O=C(O)C1CCN(S(=O)(=O)c2ccc(-c3ccccc3)cc2)CC1
inactive: NCI-H23 lung 98.3% | NCI-H226 lung 90.6% | NCI-H322M lung 124% | HOP-62 NSCLC 112% | NCI-H460 lung 112% | HOP-92 NSCLC 90.8% | NCI-H522 lung 92.9% | 786-0 renal 103% | COLO 205 colon 111%

CCOC(=O)CCC(=O)O[C@H]1[C@H](O[C@@H]2[C@@H](C)[C@H](O[C@H]3C[C@@](C)(OC)[C@@H](O)[C@H](C)O3)[C@@H](C)C(=O)O[C@H](CC)[C@@](C)(O)[C@H](O)[C@@H](C)C(=O)[C@H](C)C[C@@]2(C)O)O[C@H](C)C[C@@H]1N(C)C
inactive: NCI-H23 lung 99.6% | NCI-H226 lung 97.2% | NCI-H322M lung 90.2% | HOP-62 NSCLC 94.6% | NCI-H460 lung 119% | HOP-92 NSCLC 102% | NCI-H522 lung 92.6% | 786-0 renal 98.2% | COLO 205 colon 109%

O=CN1N=C(c2ccc(Nc3ccnc4cc(Cl)ccc34)cc2)CC1c1ccc(Cl)cc1 (configuration not stated)
active: NCI-H460 lung 6.99%
inactive: NCI-H23 lung 39.2% | NCI-H226 lung 52.6% | NCI-H322M lung 44.1% | HOP-62 NSCLC 33.8% | HOP-92 NSCLC 49.5% | NCI-H522 lung 26.9% | 786-0 renal 27.9% | COLO 205 colon 12.1%

O=C(CNc1ccc2c(c1)C(=O)c1ccccc1C2=O)Nc1ccc2c(c1)C(=O)c1ccccc1C2=O
active: NCI-H23 lung -70.5% | NCI-H226 lung -62% | NCI-H322M lung -95.2% | HOP-62 NSCLC -86.5% | NCI-H460 lung -71.6% | HOP-92 NSCLC -65.7% | NCI-H522 lung -96.2% | 786-0 renal -90.3% | COLO 205 colon -89%

CC(=O)Nc1cc(C(c2ccccc2)c2ccccc2)cc(C(c2ccccc2)c2ccccc2)c1C
inactive: NCI-H23 lung 60% | NCI-H226 lung 55.6% | NCI-H322M lung 81.7% | NCI-H460 lung 55.4% | HOP-92 NSCLC 41.4% | NCI-H522 lung 45.6% | 786-0 renal 63.6% | COLO 205 colon 64.3%
active: HOP-62 NSCLC 8.81%

c1ccc2nc(N/N=C3\CCCCC3C3CCCCC3)ccc2c1 (configuration not stated)
inactive: NCI-H23 lung 40.1% | NCI-H226 lung 53.8% | NCI-H322M lung 64.5% | NCI-H460 lung 39.7% | NCI-H522 lung 60% | 786-0 renal 48.6% | COLO 205 colon 41%
active: HOP-62 NSCLC 8.28% | HOP-92 NSCLC -11.3%

NS(=O)(=O)c1cc(C2(O)NC(=O)c3ccccc32)ccc1Cl (configuration not stated)
inactive: NCI-H23 lung 106% | NCI-H226 lung 97.9% | NCI-H322M lung 89.6% | HOP-62 NSCLC 109% | NCI-H460 lung 111% | HOP-92 NSCLC 104% | NCI-H522 lung 99.5% | 786-0 renal 102% | COLO 205 colon 103%

COc1ccc(CNC(=O)c2c(C)n([O-])c3cc(F)c(F)cc3[n+]2=O)cc1
inactive: NCI-H23 lung 41.9% | NCI-H226 lung 99.6% | NCI-H322M lung 97.1% | HOP-62 NSCLC 107% | NCI-H460 lung 97.2% | HOP-92 NSCLC 89.1% | NCI-H522 lung 77.9% | 786-0 renal 92.9% | COLO 205 colon 131%

O=C(N/N=C/c1cccc([N+](=O)[O-])c1)c1ccc(Br)o1
inactive: NCI-H23 lung 102% | NCI-H226 lung 109% | NCI-H322M lung 105% | HOP-62 NSCLC 106% | NCI-H460 lung 114% | HOP-92 NSCLC 85.7% | NCI-H522 lung 85.7% | 786-0 renal 92.5% | COLO 205 colon 97.9%

O=C(O)CCC(=O)OC[C@@H](NC(=O)C(Cl)Cl)[C@H](O)c1ccc([N+](=O)[O-])cc1
inactive: NCI-H23 lung 98.4% | NCI-H226 lung 89.3% | NCI-H322M lung 99.5% | HOP-62 NSCLC 98.5% | NCI-H460 lung 111% | HOP-92 NSCLC 86.7% | NCI-H522 lung 91.7% | 786-0 renal 93.7% | COLO 205 colon 99.4%

O=C(c1ccc(Cl)cc1)c1ccc(Cl)cc1
inactive: NCI-H23 lung 104% | NCI-H226 lung 100% | NCI-H322M lung 115% | HOP-62 NSCLC 98.8% | NCI-H460 lung 107% | HOP-92 NSCLC 101% | NCI-H522 lung 85.2% | 786-0 renal 114% | COLO 205 colon 117%

NS(=O)(=O)c1ccc(-n2ncc3c(N/N=C/c4ccccc4)ncnc32)cc1
inactive: NCI-H23 lung 80.6% | NCI-H226 lung 107% | NCI-H322M lung 94.6% | HOP-62 NSCLC 104% | NCI-H460 lung 66.4% | HOP-92 NSCLC 87.6% | A549/ATCC NSCLC 52% | 786-0 renal 93.2% | COLO 205 colon 97.5%
